Bioassay records from PubChem.
mHTT CaM bind: mutant huntingtin-calmodulin interaction inhibitors – biochemical, AlphaScreen, primary screen; actives 3.6% (n = 190,000); P42858; AID 1671202, 2021; AlphaScreen His-mHTT/GST-CaM binding, luminescence; inhibition, % at 15 µM;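 also: 0% = both proteins with DMSO and 100% = one protein alone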
Pf apPOL inh: Pf-apPOL inhibitors, biochemical, fluorescence; Plasmodium falciparum apicoplast DNA polymerase (apPOL); Recombinant Pf-apPOL, molecular beacon fluorescence, 1.5 h; inhibition, % at 10 µM; actives 0.25% (n = 210,000)
* = called active by the depositor; x = no result given; ! = not confirmed by another sample. Only some compounds are listed: those with a hit (about 3.6% of all), similar ones and a draw of the others. Rule as the data show it: active = inhibition above about 50%; inactive = the rest.

SMILES	mHTT CaM bind	Pf apPOL inh
CCOc1ccccc1NC(=O)c1c(NCc2cccnc2)sc2c1CCCCC2	80*	-17
Cc1ccc(Cl)cc1NC(=O)C1CC(=O)N(c2cccc([N+](=O)[O-])c2)C1 (centres undefined)	54*	-10
Cc1ccc(CNc2ccc3[nH]ncc3c2)cc1	82*	-6
CCN(CC)CCC(c1cc(OC)c(OC)c(OC)c1)c1c(OC)cc(OC)c2ccc(=O)oc12 (centres undefined)	4	-8
O=C(O)c1ccccc1-c1ccc(/C=C/c2cc(C(F)(F)F)[nH]c(=O)n2)o1	3	-5
CCCCOc1ccc(C(=O)Nc2ccc(NC(=O)CCC)cc2)cc1	0	99*
c1coc(-c2nc3sc(-c4ccco4)nc3s2)c1	100*	-18
COc1cccc(CNC(=O)C2CCCN(c3nccc(C)n3)C2)c1 (centres undefined)	3	-15
Cc1ccnc(Nc2nc(C)c(C(=O)N3CCCC3)s2)c1	1	24
O=c1cccnn1CCNS(=O)(=O)c1ccccc1C(F)(F)F	-8	-5
N#C/C(=C\c1ccc(OCc2ccc(Cl)cc2Cl)cc1)c1nn(CCO)c(N)c1C#N	31	0
O=C(NCc1ccccc1)c1cc2n(n1)C(C(F)(F)F)CC(c1ccc(Cl)cc1)N2 (centres undefined)	10	-8
CCN1c2cc(Cl)ccc2C(=O)NC12CCN(C(=O)NCc1ccc(F)cc1)CC2	58*	-2
Cc1cccc(C(=O)Nc2nnc(C3CC(=O)N(c4ccc(Cl)cc4)C3)o2)c1 (centres undefined)	5	-2
Nc1ccc(-c2nc3ccccc3n2CCOc2ccccc2)cc1	37	11
Cn1cnc(S(=O)(=O)NCCC2CCN(C(=O)c3ccccc3)CC2)c1	28	1
COc1ccc(-c2csc(Nc3ccc(C)c(C)c3)n2)cc1F	52*	-5
O=C1C=CC(=O)C(C2=C3C(=O)N(CCc4ccccc4)CC(=O)N3CCC2)=C1	80*	-5
C=CCN1N=C(NC(=O)c2cccc(Br)c2)SC=C1c1ccccc1	55*	-11
COc1cccc(CNS(=O)(=O)c2ccc3[nH]c(=O)sc3c2)c1	5	4
O=[N+]([O-])c1cc(C(F)(F)F)ccc1N1CCN(c2ccc([N+](=O)[O-])c3cccnc23)CC1	5	3
c1ccc(CN2COc3ccc4ccccc4c3C2)cc1	-2	x
CC1CCN(C(=O)C2=NN(C(C)C)c3cc(Cl)ccc3S2(=O)=O)CC1	-4	-3
CCc1nc(C2CCCN2S(=O)(=O)c2c(C)noc2C)n[nH]1 (centres undefined)	-4	3
Cc1n[nH]c(C)c1Sc1ccccc1N=Cc1cc(Cl)ccc1O	31	-6
SMILES	mHTT CaM bind	Pf apPOL inh
CCNc1cc(N2CCC(CCC(=O)NC(C)C)CC2)ncn1	-3	9
CC(C)N1C(=O)C(C)(C(=O)Nc2cccc(Cl)c2)Oc2cccnc21 (centres undefined)	-7	-1
CC(Oc1ccc(Cl)cc1Cl)C(=O)NC1=NN(c2ccccc2)C(=O)C1 (centres undefined)	68*	-6
CC1C(=O)N(Cc2cn(CC3CCCCC3)nn2)CCS(=O)(=O)N1Cc1ccc(-c2ccc(F)cc2)cc1 (centres undefined)	58*	5
Cc1onc(-c2ccccc2Cl)c1C(=O)NNC(=O)c1cc(C)n(C(C)(C)C)n1	x	1
OC(COCC(c1ccccc1)c1ccccc1)Cn1cnc2ccccc21 (centres undefined)	56*	-4
NC(=O)c1oc2ccccc2c1NC(=O)C1CCCN1S(=O)(=O)c1ccc(F)cc1 (centres undefined)	67*	-6
Cc1cccc(NC(c2ccccc2[N+](=O)[O-])c2ccc3ccc(C)nc3c2O)n1 (centres undefined)	75*	-6
O=C1c2ccccc2NC(c2ccc(Cl)cc2)N1Cc1ccccc1 (centres undefined)	-22	16
CC(C)Sc1cccc(C(=O)Nc2nnc(-c3ccnn3C(C)C)o2)c1	68*	-214
CC(C)(C)N=C1Nc2ccccc2CNC12CCN(C(=O)Cc1ccccc1)C2 (centres undefined)	25	-4
O=C(Cn1cnc2ccccc2c1=O)NCCOc1ccc(-c2ccccn2)nn1	100*	-6
c1ccc(C2=NN3C(C2)c2ccccc2OC32CCCC2)cc1 (centres undefined)	51*	29
CCCn1cc2c3c(cccc31)CN(C(=O)c1ccccc1F)CC2	51*	-10
CCCS(=O)(=O)NCCC1CCN(C(=O)c2ccc(C)cc2)CC1	41	-4
COc1cc(-n2cnc3cc(C(=O)N4CCC5(CC4)OCCO5)ccc32)cc(OC)c1OC	-1	-6
Ic1ccc(C2=CC(c3ccccc3)n3ncnc3N2)cc1 (centres undefined)	1	1
Cn1ccnc1N1CCN(C(=O)c2ccc(N3C(=O)CCC3=O)cc2)CC1	-6	0
CNC(=O)C1CCCN1C(=O)Nc1cccc(C)c1 (centres undefined)	2	-2
CN1C(=O)c2ccccc2C(C(=O)Nc2ccc(F)cc2Cl)C1c1ccc(F)cc1 (centres undefined)	-2	-6
COc1cc(C2CC(=O)Nc3n[nH]c(C)c32)ccc1OCc1ccccc1Cl (centres undefined)	25	-3
COc1ccc(/C=C2N=C(/C=C/c3cccc([N+](=O)[O-])c3)OC/2=O)cc1OC	2	-1
Cc1c(Cc2ccc(Cl)cc2)c(NCCCn2ccnc2)n2c(nc3ccccc32)c1C#N	-5	1
Cc1ccc(C2C(CN3CCOCC3)=C(c3ccccc3)Oc3ccccc32)cc1 (centres undefined)	25	0
CCCCC1CCC(C(=O)Nc2c3c(nn2-c2ccc(OC)cc2)CS(=O)(=O)C3)CC1 (centres undefined)	58*	1
SMILES	mHTT CaM bind	Pf apPOL inh
O=C(Cc1ccccc1)Nc1ccc(S(=O)(=O)N2CCCC2)cc1	1	-8
CC1CCCN(CC2CCN(S(=O)(=O)c3ccc(Br)cc3)CC2)C1 (centres undefined)	-1	3
N=Nc1[nH]c(N)c2ccccc12	94*	-4
O=C(c1cc(-c2ccccc2)n[nH]1)N1CCc2nc3cc[nH]n3c(=O)c2C1	3	-6
Cc1cccc2nnc(N3CCC(NC(=O)c4ccc(C(F)(F)F)cc4)CC3)n12	8	-10
COc1ccccc1N1CCN(C(=O)CSc2ncnc3ccccc23)CC1	-12	0
O=C(Nc1cccc2ccc(-n3ccnc3)nc12)c1ccsc1	51*	-6
c1cnc(-c2n[nH]c(C3CCCN(CC4CCCCC4)C3)n2)cn1 (centres undefined)	54*	-8
CCOc1nccnc1N1CCC(NC(=O)c2ccsc2)C1 (centres undefined)	0	-3
Cc1cccc(N2CC(C(=O)NC(C)(C)C)CC2=O)c1 (centres undefined)	2	-1
O=C(Nc1ccc(N2CCCCC2)cc1)c1ccccc1	x	-19
O=C(Nc1ccccc1F)N1CCC(n2cnc3ccc(Cl)cc3c2=O)CC1	-5	-2
Cc1ccc(C(=O)N2CC(C(=O)NC(C)C)C(c3cccc(C(F)(F)F)c3)C2)cc1 (centres undefined)	34	-3
CCOc1ccccc1NC(=O)c1c(NC(=O)CNCC2CCCO2)sc2c1CCC2 (centres undefined)	3	-2
CC(/C=C1\N=C(c2ccc(C)c([N+](=O)[O-])c2)OC1=O)=C\c1ccccc1	3	0
O=c1ccc(-c2ccc(F)cc2)nn1CCc1nc(-c2cccc(Br)c2)no1	56*	-9
O=C(CN1CCC2(CC1)N=C(c1ccccc1)C(=O)N2)Nc1ccc(F)c(F)c1	1	-5
Cc1ccc(-c2noc(CCn3nc(-c4ccccc4)ccc3=O)n2)cc1	17	0
COc1ccc(-c2nnc(C)c(NCc3ccccc3)n2)cc1	41	-4
O=C1Nc2ccc(Br)cc2/C1=C/c1ccc(F)cc1	14	0
O=[N+]([O-])c1ccc2c(c1)OC1(CCCC1)O2	-3	-1
